Results published in PubChem BioAssay AID1159580 (chemical genetic matrix, 2015).
About 2,000 (36%) of roughly 5,500 compounds were called active. Another 18% or so got no clear call; they are omitted. Cut-off read from the data, not from the text of the source: active = normalized growth mostly below about 0.91 (no sharp cut-off); inconclusive = no clear call, values can overlap the other calls; inactive = mostly above about 0.92. This is one part of the list.

Assay: chemical genetic growth profiling, strain panel (AID 1159580);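 note: tested at 20 µM; growth read once vehicle control cultures reached saturation at 30 °C; 1 = growth at the plate median or of vehicle wells; lower values mean less growth of the strain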
Conditions: growth OD

Measured: normalized growth

CC(N)CCCC(C)(C)O (centres undefined)
inactive: S. cerevisiae deletion strains, locus YJR066W, strain TOR1, stronger effect = lower value 1.01 | S. cerevisiae deletion strains, locus YKL009W, strain mrt4, stronger effect = lower value 0.985 | S. cerevisiae deletion strains, locus YKL068W, stronger effect = lower value 0.995 | S. cerevisiae deletion strains, locus YKL085W, strain MDH1 (second series), stronger effect = lower value 0.995 | S. cerevisiae deletion strains, locus YKL085W, strain MDH1, stronger effect = lower value 0.995 | S. cerevisiae deletion strains, locus YKL160W, strain elf1, stronger effect = lower value 0.991 | S. cerevisiae deletion strains, locus YKL190W, strain CNB1, stronger effect = lower value 0.995 | S. cerevisiae deletion strains, locus YKR001C, strain vps1, stronger effect = lower value 0.99 | S. cerevisiae deletion strains, locus YKR026C, strain gcn3, stronger effect = lower value 0.956 | S. cerevisiae deletion strains, locus YKR091W, strain srl3, stronger effect = lower value 0.977 | S. cerevisiae deletion strains, locus YLL001W, strain dnm1, stronger effect = lower value 0.974 | S. cerevisiae deletion strains, locus YLL026W, stronger effect = lower value 0.979 | S. cerevisiae deletion strains, locus YLL041C, strain sdh2, stronger effect = lower value 0.968 | S. cerevisiae deletion strains, locus YLR027C, strain aat2, stronger effect = lower value 0.99 | S. cerevisiae deletion strains, locus YLR039C, strain RIC1, stronger effect = lower value 1.01 | S. cerevisiae deletion strains, locus YLR058C, strain SHM2, stronger effect = lower value 1.01 | S. cerevisiae deletion strains, locus YLR102C, strain apc9, stronger effect = lower value 1.01 | S. cerevisiae deletion strains, locus YLR113W, strain HOG1, stronger effect = lower value 0.988 | S. cerevisiae deletion strains, locus YLR221C, strain rsa3, stronger effect = lower value 0.982 | S. cerevisiae deletion strains, locus YLR258W, strain gsy2, stronger effect = lower value 0.982 | S. cerevisiae deletion strains, locus YLR262C, strain YPT6 (second series), stronger effect = lower value 0.995 | S. cerevisiae deletion strains, locus YLR262C, strain YPT6, stronger effect = lower value 1.03 | S. cerevisiae deletion strains, locus YLR268W, strain sec22, stronger effect = lower value 0.999 | S. cerevisiae deletion strains, locus YLR320W, strain mms22, stronger effect = lower value 1.01 | S. cerevisiae deletion strains, locus YLR330W, strain CHS5, stronger effect = lower value 1.01 | S. cerevisiae deletion strains, locus YLR342W, strain FKS1 (second series), stronger effect = lower value 1.04 | S. cerevisiae deletion strains, locus YLR342W, strain FKS1, stronger effect = lower value 0.982 | S. cerevisiae deletion strains, locus YLR357W, strain rsc2, stronger effect = lower value 0.981 | S. cerevisiae deletion strains, locus YLR370C, strain arc18, stronger effect = lower value 0.988 | S. cerevisiae deletion strains, locus YLR371W, strain rom2, stronger effect = lower value 0.991 | S. cerevisiae deletion strains, locus YLR384C, strain iki3, stronger effect = lower value 0.985 | S. cerevisiae deletion strains, locus YLR418C, strain cdc73, stronger effect = lower value 1.05 | S. cerevisiae deletion strains, locus YML016C, strain PPZ1, stronger effect = lower value 1 | S. cerevisiae deletion strains, locus YML032C, strain rad52, stronger effect = lower value 0.986 | S. cerevisiae deletion strains, locus YML120C, strain ndi1, stronger effect = lower value 0.981 | S. cerevisiae deletion strains, locus YML124C, strain tub3, stronger effect = lower value 1.01 | S. cerevisiae deletion strains, locus YMR058W, strain fet3, stronger effect = lower value 0.974 | S. cerevisiae deletion strains, locus YMR078C, strain ctf18, stronger effect = lower value 1.01 | S. cerevisiae deletion strains, locus YMR125W, strain sto1, stronger effect = lower value 0.957 | S. cerevisiae deletion strains, locus YMR129W, stronger effect = lower value 0.978 | S. cerevisiae deletion strains, locus YMR205C, strain PFK2, stronger effect = lower value 1.01 | S. cerevisiae deletion strains, locus YMR223W, strain ubp8, stronger effect = lower value 1.02 | S. cerevisiae deletion strains, locus YMR231W, strain pep5, stronger effect = lower value 0.983 | S. cerevisiae deletion strains, locus YMR263W, strain SAP30, stronger effect = lower value 0.984 | S. cerevisiae deletion strains, locus YMR307W, strain GAS1, stronger effect = lower value 1.06 | S. cerevisiae deletion strains, locus YNL067W, strain RPL9B, stronger effect = lower value 0.973 | S. cerevisiae deletion strains, locus YNL071W, strain lat1, stronger effect = lower value 0.987 | S. cerevisiae deletion strains, locus YNL183C, strain NPR1, stronger effect = lower value 1.03 | S. cerevisiae deletion strains, locus YNL209W, strain ssb2, stronger effect = lower value 0.976 | S. cerevisiae deletion strains, locus YNL233W, strain BNI4, stronger effect = lower value 0.97 | S. cerevisiae deletion strains, locus YNL248C, strain rpa49, stronger effect = lower value 0.965 | S. cerevisiae deletion strains, locus YNL250W, strain rad50, stronger effect = lower value 0.996 | S. cerevisiae deletion strains, locus YNL271C, strain bni1, stronger effect = lower value 1.01 | S. cerevisiae deletion strains, locus YNL298W, strain CLA4, stronger effect = lower value 0.999 | S. cerevisiae deletion strains, locus YNL307C, strain MCK1, stronger effect = lower value 1.01 | S. cerevisiae deletion strains, locus YNL322C, strain KRE1 (second series), stronger effect = lower value 0.972 | S. cerevisiae deletion strains, locus YNR049C, strain mso1, stronger effect = lower value 0.965 | S. cerevisiae deletion strains, locus YNR052C, strain pop2, stronger effect = lower value 1 | S. cerevisiae deletion strains, locus YOL006C, strain TOP1, stronger effect = lower value 0.947 | S. cerevisiae deletion strains, locus YOL012C, strain htz1 0.693 | S. cerevisiae deletion strains, locus YOL147C, strain pex11, stronger effect = lower value 1 | S. cerevisiae deletion strains, locus YOR001W, strain rrp6, stronger effect = lower value 0.961 | S. cerevisiae deletion strains, locus YOR061W, strain CKA2, stronger effect = lower value 1 | S. cerevisiae deletion strains, locus YOR069W, strain VPS5, stronger effect = lower value 1.01 | S. cerevisiae deletion strains, locus YOR070C, strain gyp1, stronger effect = lower value 0.992 | S. cerevisiae deletion strains, locus YOR080W, strain dia2, stronger effect = lower value 0.98 | S. cerevisiae deletion strains, locus YOR083W, strain WHI5, stronger effect = lower value 0.979 | S. cerevisiae deletion strains, locus YOR106W, strain vam3, stronger effect = lower value 0.978 | S. cerevisiae deletion strains, locus YOR136W, strain idh2, stronger effect = lower value 0.991 | S. cerevisiae deletion strains, locus YOR144C, strain elg1, stronger effect = lower value 0.995 | S. cerevisiae deletion strains, locus YOR184W, strain ser1, stronger effect = lower value 0.999 | S. cerevisiae deletion strains, locus YOR231W, strain MKK1, stronger effect = lower value 1.03 | S. cerevisiae deletion strains, locus YOR265W, strain rbl2, stronger effect = lower value 0.982 | S. cerevisiae deletion strains, locus YOR270C, strain vph1, stronger effect = lower value 0.989 | S. cerevisiae deletion strains, locus YOR290C, strain snf2, stronger effect = lower value 0.94 | S. cerevisiae deletion strains, locus YOR316C, strain cot1, stronger effect = lower value 1 | S. cerevisiae deletion strains, locus YPL051W, strain arl3, stronger effect = lower value 0.979 | S. cerevisiae deletion strains, locus YPL055C, strain LGE1, stronger effect = lower value 0.915 | S. cerevisiae deletion strains, locus YPL078C, strain atp4, stronger effect = lower value 0.975 | S. cerevisiae deletion strains, locus YPL106C, strain sse1, stronger effect = lower value 0.951 | S. cerevisiae deletion strains, locus YPL240C, strain hsp82, stronger effect = lower value 0.966 | S. cerevisiae deletion strains, locus YPL241C, strain CIN2, stronger effect = lower value 1 | S. cerevisiae deletion strains, locus YPL256C, strain CLN2, stronger effect = lower value 1.1 | S. cerevisiae deletion strains, locus YPR119W, strain clb2, stronger effect = lower value 0.997 | S. cerevisiae deletion strains, locus YPR141C, strain kar3, stronger effect = lower value 1 | S. cerevisiae deletion strains, locus YPR163C, strain tif3, stronger effect = lower value 1 | S. cerevisiae deletion strains, locus YPR167C, strain met16, stronger effect = lower value 1.01 | S. cerevisiae deletion strains, strain wtn01, stronger effect = lower value 1 | S. cerevisiae strains, strain wild type, stronger effect = lower value 1
